M1 PAM parental = M1 PAM counterscreen hit in parental CHO-K1 cells | ATP EC20, Fluo-8 calcium fluorescence; 0% at ATP EC20, 100% at ATP max | activation, % at 3 µM | hit rate 0.02% among 360,000 | AID 602247;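 active = activation above the run cutoff, the mean activation of all test compounds plus 3 SD, cut at about 40% in these data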;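 note: peak over basal fluorescence ratio in a 140 s read after ATP addition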
NTR1 ag = NTR1 (human) agonism | activation, % at 20 µM | NTR1-U2OS beta-arrestin-GFP spot imaging, agonist mode | AID 493036 | P30989 | hit rate 0.17% among 330,000;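 active = activation at or above 40% of the spot to cytoplasm intensity ratio, with at least 20 cells analyzed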
Target sequence (P30989 whole entry, looked up): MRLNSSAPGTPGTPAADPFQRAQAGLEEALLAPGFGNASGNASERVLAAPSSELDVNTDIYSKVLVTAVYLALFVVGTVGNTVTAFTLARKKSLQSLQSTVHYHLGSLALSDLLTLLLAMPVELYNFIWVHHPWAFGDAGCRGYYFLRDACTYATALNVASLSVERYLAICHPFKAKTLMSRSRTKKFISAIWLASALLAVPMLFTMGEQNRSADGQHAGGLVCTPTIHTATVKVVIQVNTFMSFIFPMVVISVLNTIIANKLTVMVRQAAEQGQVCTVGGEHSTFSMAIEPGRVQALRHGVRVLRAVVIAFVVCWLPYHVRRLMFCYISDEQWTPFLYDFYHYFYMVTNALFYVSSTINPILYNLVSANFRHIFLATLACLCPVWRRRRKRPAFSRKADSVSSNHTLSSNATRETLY
CHO-K1 Ca antag = nonselective inhibitor or artifact in parental CHO-K1 cells; ATP-induced calcium, Fluo-8 fluorescence; inhibition, % at 3 µM; hit rate 0.6% among 360,000;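 active = inhibition above a per-plate cutoff, the plate's mean sample inhibition plus 3 SD, cut at about 24% in these data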
CHO-K1 Ca ag = counter-screen for M1 agonists: effect in parental CHO-K1 cells. Fluo-8 calcium fluorescence; scaled to maximal ATP response, vehicle zero. activation, % at 3 µM. hit rate 0.48% among 360,000. AID 602248; in the data active = activation above about 15%;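 note: untransfected CHO-K1 host cells lacking M1 receptor as counterscreen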
TMEM16A act = activates or potentiates the mouse TMEM16A chloride channel; Q8BHY3; HEK293 TMEM16A/YFP-H148Q/I152L, iodide quench fluorescence; active compounds read low; B-score at 10 µM; hit rate 0.3% among 340,000; AID 623877;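 active = fluorescence-ratio B-score plate-corrected deviation score at least 3 library SD below zero, with starting fluorescence score within 5 deviations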;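 note: channel opened by trigger with iodide after compound preincubation; score built on the fluorescence ratio of max minus min over baseline; more negative score means more quench and so TMEM16A activation or potentiation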
ANO1 block = blocks the mouse calcium-activated chloride channel TMEM16A | normalized B-score (activity score, 25-100; higher = stronger inhibition) at 10 µM | hit rate 1.2% among 310,000 | HEK293 TMEM16A/YFP iodide influx fluorescence, ionomycin;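 active = ratio plate-corrected score three or more library SD toward inhibition, starting fluorescence score within five deviations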;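 note: score derived from kinetic fluorescence span divided by baseline fluorescence per well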
Numbers stand for hits; – = inactive; · = not tested or not shown. An excerpt weighted towards active compounds, which were near 2.2% of everything screened.

SMILES	M1 PAM parental	NTR1 ag	CHO-K1 Ca antag	CHO-K1 Ca ag	TMEM16A act	ANO1 block
COc1cc(OC)cc(-c2cc3nc(C)c(CCC(=O)NC(C)CCc4ccco4)c(C)n3n2)c1 (stereo unspecified)	–	–	–	–	–	–
COc1ccc(O)c(/C=N/n2c(-c3ccco3)csc2=Nc2cccnc2)c1	–	–	28	–	–	–
O=C(NCC1(N2CCCCC2)CCCCC1)c1ccc(NS(=O)(=O)c2ccccc2)cc1	–	–	27.6	–	–	–
COc1ccc(-c2cc(C(F)(F)F)nc(SCCC(=O)NCc3ccccc3)n2)cc1	–	–	28.9	–	–	–
N#CC(C(=O)NCCc1ccccc1)c1nc2ccccc2nc1N1CCCCC1 (stereo unspecified)	–	–	–	–	–	100
Cc1cccc(NS(=O)(=O)c2nnc(NC(=O)c3ccc(Cl)cc3)s2)c1	–	–	–	–	–	–
NNC(=O)c1cc2c(N3CCC(Cc4ccccc4)CC3)ncnc2s1	–	–	–	–	–	100
COc1ccccc1NC(=O)Cc1nn(C)c(=O)c2ccccc12	–	–	–	–	–	25
CC(=O)N1CCc2cc(S(=O)(=O)Nc3cccc(C(F)(F)F)c3)ccc21	–	–	–	–	–	25
COc1ccc(C2CC=C(C(C)=O)CN2S(=O)(=O)c2ccccc2)cc1 (stereo unspecified)	–	·	23.9	–	·	·
COC(=O)c1ccc(CNC(=O)C2CCC(=O)N(CCCc3ccccc3)C2)cc1 (stereo unspecified)	–	–	–	–	–	–
O=C(Nc1cccnc1Cl)c1cc(-c2cccc(O)c2)on1	–	–	–	–	–	–
CC(C)(C)C1CCC(CN2C(Nc3ccccc3)=NC[C@@H]2Cc2ccccc2)CC1 (stereo partly specified)	–	–	–	17	–	·
COC(=O)[C@]12CCCCC=C1N(Cc1ccccc1)C(=O)[C@H](CC(=O)NCCCN1CCCC1=O)C2	–	·	–	–	·	·
C[C@H]1CN([C@@H](C)CO)S(=O)(=O)c2ccc(Br)cc2O[C@H]1CN(C)C(=O)CCN1CCCCC1	–	·	–	–	·	·
COc1cccc(CNc2ccc([N+](=O)[O-])cc2Cl)c1O	–	–	–	–	–	25
Cc1noc(C)c1-c1ccc(C(=O)NCCN2CCOCC2)c2occc12	–	·	–	–	·	·
O=C(Nc1ccc(Cl)c(S(=O)(=O)N2CCCC2)c1)c1cc(=O)[nH]c2ccccc12	–	–	–	–	–	·
CC(=O)Nc1cccc(-c2cc(NC(C)=O)c3ncc(-c4cccc(C(F)(F)F)c4)n3c2)c1	–	·	–	–	·	·
COc1cccc(OC)c1NC(=O)Cc1nn(C)c(=O)c2ccccc12	–	–	–	–	–	–
CCOc1ccc(C(=O)Nc2cc(-c3nc4ccccc4[nH]3)ccc2Cl)cc1[N+](=O)[O-]	–	–	26	–	–	–
COc1ccccc1CNC(=O)C1CCC(=O)N(CCCc2ccccc2)C1 (stereo unspecified)	–	–	32.2	–	–	–
Cc1ccc(N(Cc2ccco2)C(=O)c2ccc(N3CCCCC3)c([N+](=O)[O-])c2)cc1	–	–	25	–	–	–
CC1=C(C(=O)N2CCCCCC2)CC(CC(=O)NC(c2ccccc2)c2ccccc2)C(=O)N1CCC1=CCCCC1 (stereo unspecified)	–	·	–	–	·	·
CCN(C(=O)CN1CCN(c2ccccc2O)CC1)c1c(N)n(Cc2ccccc2)c(=O)[nH]c1=O	–	–	–	–	–	–
SMILES	M1 PAM parental	NTR1 ag	CHO-K1 Ca antag	CHO-K1 Ca ag	TMEM16A act	ANO1 block
O=C(NC1CCCCC1)OC1CC2CC1[C@H]1CCCCN1C2=O (stereo partly specified)	–	·	–	–	·	·
O=C1NC[C@H](CCCCN2C[C@H](Cc3ccccc3)N(Cc3ccccc3)C(=O)C2=O)N(CCC2CCCCC2)C1=O	–	·	–	–	·	·
COc1ccc(N2CCN(C(=O)COC(=O)c3nc(Cl)ccc3Cl)CC2)cc1	–	·	–	–	·	·
Cc1cccc(NC(=O)c2ccccc2O)c1C	–	–	–	–	–	25
Cc1ccc(NC(=S)NC(=O)c2ccc(-c3ccc(Cl)cc3)o2)c(O)c1	–	–	–	–	–	–
C=CCN1C=CC(=CC=C(C#N)C#N)C=C1	–	–	27	–	-7.7	–
CCN(CC)C(=O)C1=C(C)N(Cc2ccc(C(C)(C)C)cc2)C(=O)C(CC(=O)NC(c2ccccc2)c2ccccc2)C1 (stereo unspecified)	–	·	–	–	·	·
O=C(O)CN1C(=O)C2C3CCC(C3)C2C1=O (stereo unspecified)	–	·	–	–	·	·
COc1ccc(OC)c(/C=N\NC(=O)CSc2nnc(CCCc3ccc(OC)c(C)c3)o2)c1	–	–	–	–	–	100
Cc1noc(C)c1NC(=O)N(C)C[C@@H]1OCc2cnnn2CCCC(=O)N([C@@H](C)CO)C[C@@H]1C	–	·	–	–	·	·
O=C(O)CCC(=O)c1ccc(C2CCCCCC2)cc1	–	·	–	–	·	·
COc1cccc(OC)c1C(=O)Nn1c(-c2cccc(C)c2)nc2ccccc2c1=O	–	–	24.1	–	–	–
CN(Cc1nc2ccccc2c(=O)[nH]1)C(=O)c1cccc(S(=O)(=O)N2CCc3ccccc32)c1	–	–	–	–	–	·
O=[N+]([O-])c1cccnc1SCc1c(F)cccc1Cl	–	–	–	–	–	–
CN1C(=O)/C(=C/c2ccccc2F)Sc2ccc(C(=O)N3CCCC3)cc21	–	–	–	–	–	25
Cc1csc(NC(=O)Cc2nn(C)c(=O)c3ccccc23)n1	–	–	–	–	–	25
COc1cccc(CN(C)C(=O)C2CCCN(C(=O)c3ccc(Cl)cc3)C2)c1 (stereo unspecified)	–	·	–	–	·	·
Cc1cccc(C)c1-n1nnnc1C1(C)CCC(=O)N1CCCN1CCOCC1 (stereo unspecified)	–	·	–	–	·	·
COc1cccc(N(C(=O)c2cccs2)c2nc3ccccc3s2)c1	–	–	26.3	–	–	–
COc1ccc(C(=O)N/C(=C/c2ccc(Cl)cc2)C(=O)Nc2ccc(C(=O)O)cc2)cc1	–	–	24.8	–	–	–
CC(C)S(=O)(=O)C1=NSC2=NC(=O)/C(=C\c3ccc(-c4ccccc4)o3)C(=N)N21	–	·	–	–	–	25
CC(=O)N1c2c(cc(Br)cc2S(=O)(=O)NCc2cccnc2)CC1C (stereo unspecified)	–	–	–	–	–	–
COc1ccc(C(=O)Nc2ccc3c(c2)Cc2ccccc2-3)cc1	–	–	24.1	–	–	–
CC(C)c1ccc(CN2CCC2(C)C(=O)Nc2ccc3c(c2)OCO3)cc1 (stereo unspecified)	–	·	–	17.3	·	·
CCOc1cccc(NC(=O)C(Cc2cccs2)c2nn[nH]n2)c1 (stereo unspecified)	–	–	26.6	–	·	–
SMILES	M1 PAM parental	NTR1 ag	CHO-K1 Ca antag	CHO-K1 Ca ag	TMEM16A act	ANO1 block
CSc1cccc(NS(=O)(=O)c2ccc3c(c2)CCN3C(C)=O)c1	–	–	29.1	18.4	–	25
Cc1cccc(C)c1NC(=O)NS(=O)(=O)c1ccccc1	–	·	–	–	·	·
O=C(Nc1cccnc1)Nc1ccc(F)c(Cl)c1	–	–	–	15.5	–	–
COc1cc(NC(=O)Nc2nnc([C@H]3C[C@H](O)[C@@H](CO)O3)s2)cc(OC)c1	–	·	–	–	·	·
COc1cccc(N/C(N)=N/c2nc(C(F)(F)F)cc(=O)[nH]2)c1	–	–	–	17.9	–	–
Cc1nc2ccccc2nc1OCC(=O)Nc1cc(C(F)(F)F)ccc1N1CCOCC1	–	–	–	–	–	–
COc1ccc(CNc2ncnc3c2[nH]c2cc(OC)c(OC)cc23)cc1	–	–	–	–	–	–
